{"source": "PubChem BioAssay AID1347428", "about": "(National Center for Advancing Translational Sciences (NCATS), 2020)", "note": "In all, about 91,000 compounds went through this assay and about 290 (0.32%) were called active. Roughly 7% stayed inconclusive and do not appear here. Calls follow the shape of the dose curve; as a rule, active = well fitted inhibition curve with a large enough effect; inconclusive = small, poorly fitted or top-dose-only effect; inactive = no such curve, though single readings can be large or run the other way. The entries come from a sample that favours actives as a whole. % is scaled to controls: 0 for no effect and ±100 for the full control effect; potency is read from the fitted curve at half-maximal effect.", "data": [{"molecular_target": "Single-stranded DNA cytosine deaminase (Homo sapiens) (UniProt Q9GZX7)", "sequence (Q9GZX7 whole entry, looked up)": "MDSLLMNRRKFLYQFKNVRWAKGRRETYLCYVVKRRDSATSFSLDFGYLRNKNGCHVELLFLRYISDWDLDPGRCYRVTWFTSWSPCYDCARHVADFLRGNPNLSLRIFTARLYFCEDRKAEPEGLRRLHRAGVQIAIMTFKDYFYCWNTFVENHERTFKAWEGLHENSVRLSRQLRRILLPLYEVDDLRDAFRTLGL", "experiment": "Primary qHTS assay for inhibitors of Activation Induced Cytidine Deaminase (AID): AID signal; also: nearly all actives have a fitted effect of over 25% in size", "conditions": "AID deamination FRET fluorescence, UDG-coupled, 4 h; series mostly up to 115 µM; activity change, negative = inhibition: at the top concentration", "values": [{"smiles": "COc1ccccc1-c1cc(=O)c2cc(C)ccc2o1", "activity change, negative = inhibition": "-7.1% (inactive)"}, {"smiles": "Cc1cc(NC(=O)C(C)Sc2nc(NC3CC3)c3ccccc3n2)no1", "note": "(centres undefined)", "activity change, negative = inhibition": "-6.81% (inactive)"}, {"smiles": "Cc1[nH]nc2c1C(c1cccc(OCc3ccc(Cl)cc3)c1)C(C#N)=C(N)O2", "note": "(centres undefined)", "activity change, negative = inhibition": "8.28% (inactive)"}, {"smiles": "Cc1ccc(S(=O)(=O)NC(C)c2cccs2)cc1", "note": "(centres undefined)", "activity change, negative = inhibition": "2.96% (inactive)"}, {"smiles": "O=C(Cc1ccc(Cl)c(Cl)c1)NCC1CN(Cc2ccccc2)CCO1", "note": "(centres undefined)", "activity change, negative = inhibition": "-0.709% (inactive)"}, {"smiles": "CCCCNC(=O)CSc1c2c(nc3cc(Cl)ccc13)CCCC2", "activity change, negative = inhibition": "-17.5% (inactive)"}, {"smiles": "CCn1nnc(NC(=O)c2cc3ccccc3cc2OC)n1", "activity change, negative = inhibition": "-11.7% (inactive)"}, {"smiles": "Cc1cccc(CC(=O)N2CC(=O)Nc3ccc(F)cc3C2c2ccccc2)c1", "note": "(centres undefined)", "activity change, negative = inhibition": "-10.3% (inactive)"}, {"smiles": "O=C(NC(CCCc1ccccc1)c1ccccc1)c1ccc[n+]([O-])c1", "note": "(centres undefined)", "activity change, negative = inhibition": "-7.86% (inactive)"}, {"smiles": "COc1ccc(OC)c(CNC(=O)c2scnc2C)c1", "activity change, negative = inhibition": "10.7% (inactive)"}, {"smiles": "COc1cc(CN(C(=S)NCC(=O)NCc2ccccc2Cl)C2CCCC2)cc(OC)c1OC", "activity change, negative = inhibition": "-11.1% (inactive)"}, {"smiles": "CC(C)NS(=O)(=O)c1ccc(C(=O)NCC(=O)O)cc1", "activity change, negative = inhibition": "2.86% (inactive)"}, {"smiles": "O=C(O)C1CCN(C(=O)Cn2ccc3c(Br)cccc32)CC1", "activity change, negative = inhibition": "10.4% (inactive)"}, {"smiles": "CCn1ccc(C(=O)Nn2c(C)nc3sc4c(c3c2=O)CCC(C)C4)n1", "note": "(centres undefined)", "activity change, negative = inhibition": "1.64% (inactive)"}, {"smiles": "COc1ccccc1Nc1c2c(nc3ccc(NC(=O)/C=C/c4cc(OC)c(OC)c(OC)c4)cc13)CCCC2", "Potency": "44.7 µM (active)"}, {"smiles": "Cc1ccccc1C(C)NC(=O)c1cc(-c2ccccc2)n[nH]1", "note": "(centres undefined)", "activity change, negative = inhibition": "-6.39% (inactive)"}, {"smiles": "O=C(O)CC(NC(=O)Cc1cccc(F)c1)c1ccc(F)cc1", "note": "(centres undefined)", "activity change, negative = inhibition": "-2.56% (inactive)"}, {"smiles": "CCn1nc(C)cc1-c1nn2c(-c3cccc(Cl)c3Cl)nnc2s1", "activity change, negative = inhibition": "-5.05% (inactive)"}, {"smiles": "Cc1nn(C)c2c(=O)n(CC(=O)NCc3ccccc3)ccc12", "activity change, negative = inhibition": "-12.6% (inactive)"}, {"smiles": "CCCNC(=O)C1CCC(Cn2c(=O)c3sccc3n(Cc3ccccc3F)c2=O)CC1", "note": "(centres undefined)", "activity change, negative = inhibition": "-24.2% (inactive)"}, {"smiles": "O=C(Nc1ccc(C(F)(F)C(F)(F)C(F)(F)F)oc1=O)c1ccccc1", "activity change, negative = inhibition": "-2.06% (inactive)"}, {"smiles": "CCc1ccc(-c2csc(/C(C#N)=C\\Nc3ccccc3C)n2)cc1", "activity change, negative = inhibition": "-2.89% (inactive)"}, {"smiles": "COc1ccc(-c2cc3c(=O)n(CC(=O)NCc4cccc(Br)c4)ncn3n2)cc1", "activity change, negative = inhibition": "-2.07% (inactive)"}, {"smiles": "CCc1nc2ccccc2c(NC(=O)CN(CC)CC)c1C", "activity change, negative = inhibition": "2.75% (inactive)"}, {"smiles": "CCn1c(SCC(=O)N2CCc3ccccc32)nnc1C(C)NC(=O)c1ccccc1F", "note": "(centres undefined)", "activity change, negative = inhibition": "-8.1% (inactive)"}, {"smiles": "CC(=O)N1CCC(C(=O)Nc2ccc(Br)cc2)CC1", "activity change, negative = inhibition": "-1.32% (inactive)"}, {"smiles": "COc1ccccc1N1CCN(CCCNC(=O)c2cnn(-c3ccccc3Cl)c2C2CCN(C(=O)OC(C)(C)C)CC2)CC1", "activity change, negative = inhibition": "-26.5% (inactive)"}, {"smiles": "Cc1cccc2c(=O)c(-c3ccccc3)c(NC(=O)c3ccc([N+](=O)[O-])cc3)oc12", "activity change, negative = inhibition": "-3.76% (inactive)"}, {"smiles": "O=C(C1CCC(Cn2c(=O)c3sccc3n(Cc3ccccc3F)c2=O)CC1)N1CCCCC1", "note": "(centres undefined)", "Potency": "25.1 µM (active)"}, {"smiles": "Cc1ccc(Nc2c3c(nc4ccccc24)CCC3)cc1", "activity change, negative = inhibition": "-5.61% (inactive)"}, {"smiles": "COC(=O)c1cc(S(=O)(=O)Nc2ccc(C)c(F)c2)c[nH]1", "activity change, negative = inhibition": "-0.855% (inactive)"}, {"smiles": "CN(Cc1cccc(C(F)(F)F)c1)C1CCN(C(=O)c2cncc(Br)c2)CC1", "activity change, negative = inhibition": "4.19% (inactive)"}, {"smiles": "CCOC(=O)C1CCN(C(=O)COC(=O)c2cn(-c3ccccc3)nc2-c2ccc(Cl)cc2)CC1", "activity change, negative = inhibition": "-1.08% (inactive)"}, {"smiles": "C(#CCN1CCCCC1)COC(c1ccccc1)c1ccccc1", "activity change, negative = inhibition": "-6.93% (inactive)"}, {"smiles": "C=CCn1c(Oc2ccc(F)cc2)nc2c1c(=O)n(C)c(=O)n2C", "activity change, negative = inhibition": "-10% (inactive)"}, {"smiles": "Cc1nn(-c2ncnc3nc[nH]c23)c2c1C(c1cccc(F)c1)CC(=O)N2", "note": "(centres undefined)", "activity change, negative = inhibition": "-20.6% (inactive)"}, {"smiles": "Cc1c(Cl)cccc1NC(=O)C1CCCN(c2ncnc3onc(C)c23)C1", "note": "(centres undefined)", "activity change, negative = inhibition": "1.15% (inactive)"}, {"smiles": "Cc1cc(-c2noc(COc3ccc(I)cc3)n2)c2ccccc2n1", "activity change, negative = inhibition": "-15.1% (inactive)"}, {"smiles": "O=S1(=O)C=CC(N(Cc2ccccc2)Cc2ccccc2F)C1", "note": "(centres undefined)", "activity change, negative = inhibition": "-15.4% (inactive)"}, {"smiles": "O=C(CCC1CCCC1)NCc1ccncc1", "activity change, negative = inhibition": "-3.62% (inactive)"}, {"smiles": "CCN(C)Cc1cccc(CNC(=O)NC2CC2)c1", "activity change, negative = inhibition": "-3.88% (inactive)"}, {"smiles": "CCCn1c2ccccc2c2cnn(CC(=O)N(CC)c3cc(C)ccc3C)c(=O)c21", "Potency": "35.5 µM (active)"}, {"smiles": "CCn1c(SC(C)c2nnc(-c3ccccc3)o2)nc2ccccc2c1=O", "note": "(centres undefined)", "activity change, negative = inhibition": "-21% (inactive)"}, {"smiles": "Cc1ccc(CC(=O)NC2(C)CCCc3ccccc32)cc1", "note": "(centres undefined)", "activity change, negative = inhibition": "0.195% (inactive)"}, {"smiles": "O=C(c1ccc(Cl)cc1Cl)N(C1CCCCC1)C1CCCCC1", "activity change, negative = inhibition": "-9.19% (inactive)"}, {"smiles": "O=C(NC(c1ccccc1)c1ccccn1)c1cc[n+]([O-])cc1", "note": "(centres undefined)", "activity change, negative = inhibition": "5.75% (inactive)"}, {"smiles": "CCCCCCCCS(=O)(=O)CCCCCCC(=O)O", "activity change, negative = inhibition": "-5.95% (inactive)"}, {"smiles": "N#Cc1ccc(COC(=O)CCC(=O)c2ccccc2)cc1", "activity change, negative = inhibition": "-10.1% (inactive)"}, {"smiles": "C=CCn1c(SCC(=O)Nc2ccccc2)nc2c1c(=O)n(C)c(=O)n2C", "activity change, negative = inhibition": "-4.76% (inactive)"}, {"smiles": "Cc1cc2nc(CSc3nc4ccc(NC(=O)CCC5CCCC5)cc4s3)cc(=O)n2o1", "activity change, negative = inhibition": "6.43% (inactive)"}, {"smiles": "Cc1nc2nc(SCC(=O)c3ccccc3)[nH]c2cc1Br", "activity change, negative = inhibition": "-8.97% (inactive)"}, {"smiles": "O=C(CCCOC(=O)c1cc(Cl)ccc1[N+](=O)[O-])c1ccc(Br)cc1", "activity change, negative = inhibition": "0.291% (inactive)"}, {"smiles": "Cc1ccn2c(F)c(C(F)(F)F)nc2c1", "activity change, negative = inhibition": "-2.88% (inactive)"}, {"smiles": "Cc1ccc(CN2CCC(CNC(=O)c3cnn(-c4ccc(C)cc4)c3C3CCN(C(=O)OC(C)(C)C)CC3)CC2)cc1", "activity change, negative = inhibition": "-21.8% (inactive)"}, {"smiles": "O=C(OCC(=O)C12CC3CC(CC(C3)C1)C2)c1ccccc1Cl", "activity change, negative = inhibition": "-5.72% (inactive)"}, {"smiles": "COc1cccc(CN(C)S(=O)(=O)c2cnn(C)c2)c1OC", "activity change, negative = inhibition": "-0.162% (inactive)"}, {"smiles": "NC(=O)NNC(=S)Nc1ccc(SC(F)F)cc1", "activity change, negative = inhibition": "-2.65% (inactive)"}, {"smiles": "CC(=O)c1ccc(NC(=O)NCCCN(C)CC(F)(F)F)cc1", "activity change, negative = inhibition": "7.31% (inactive)"}, {"smiles": "O=C(N/N=C/c1ccccc1OCCOc1ccc([N+](=O)[O-])cc1)Nc1ccccc1", "activity change, negative = inhibition": "-3% (inactive)"}, {"smiles": "CC(C)NC(=O)C1CCC(Cn2c(=O)c3sccc3n(Cc3ccc(F)cc3)c2=O)CC1", "note": "(centres undefined)", "activity change, negative = inhibition": "-4.59% (inactive)"}, {"smiles": "COc1cc(C2CC(=O)Nc3nc(-c4ccccc4)[nH]c(=O)c32)ccc1OCc1ccc(F)cc1", "note": "(centres undefined)", "activity change, negative = inhibition": "-1.85% (inactive)"}, {"smiles": "CCOC(=O)c1ccc(NC(=O)CCn2cnnn2)cc1", "activity change, negative = inhibition": "0.636% (inactive)"}, {"smiles": "C=CCn1c(NCCCOCC)nc2c1c(=O)[nH]c(=O)n2C", "activity change, negative = inhibition": "-13.2% (inactive)"}, {"smiles": "N#Cc1cccc(NC(=S)NCCc2ccccc2)c1", "activity change, negative = inhibition": "-15.4% (inactive)"}, {"smiles": "CCCCOc1ccc(C(=O)N2CC(=O)Nc3ccc(Br)cc3C2c2ccc(F)cc2)cc1", "note": "(centres undefined)", "Potency": "35.5 µM (active)"}, {"smiles": "CCCn1c2ccccc2c2cnn(CC(=O)N3CCCC(C(=O)OCC)C3)c(=O)c21", "note": "(centres undefined)", "activity change, negative = inhibition": "-20.2% (inactive)"}, {"smiles": "CCCc1cc(=O)oc2cc(OS(=O)(=O)c3cccc(C#N)c3)ccc12", "activity change, negative = inhibition": "-6.87% (inactive)"}, {"smiles": "O=C(CCCCC(=O)OCC(=O)c1ccc(Br)cc1)OCC(=O)c1ccc(Br)cc1", "activity change, negative = inhibition": "19.4% (inactive)"}, {"smiles": "CN(CCOC(=O)c1cccs1)Cc1ccccc1", "activity change, negative = inhibition": "-1.32% (inactive)"}, {"smiles": "Cc1cccc(NC(=O)C(C#N)C(=O)CC(C)(C)C)c1", "note": "(centres undefined)", "activity change, negative = inhibition": "-20.9% (inactive)"}, {"smiles": "Cc1cc2c(cc1C)NC(CC(=O)Nc1ccc(C(F)(F)F)cc1)C(=O)N2", "note": "(centres undefined)", "activity change, negative = inhibition": "5.04% (inactive)"}, {"smiles": "COc1ccc(CCC(=O)NCc2ccc3c(c2)CCN3C(=O)c2ccc(F)cc2)cc1", "activity change, negative = inhibition": "-16.6% (inactive)"}, {"smiles": "CCC(=O)c1ccc(C2CCCCC2)cc1", "activity change, negative = inhibition": "0.556% (inactive)"}, {"smiles": "CCCCNC(=O)Nc1ccccc1CC(N)=O", "activity change, negative = inhibition": "-1.59% (inactive)"}, {"smiles": "N#Cc1c(SCC(=O)N2CCCC2)nc(N2CCOCC2)c2c1CCCC2", "activity change, negative = inhibition": "-14.6% (inactive)"}, {"smiles": "CC(=O)Oc1c(Cl)cc(Cl)cc1Sc1cc(Cl)cc(Cl)c1OC(C)=O", "activity change, negative = inhibition": "-6.63% (inactive)"}, {"smiles": "Cc1cn[nH]c1C#N", "activity change, negative = inhibition": "4.84% (inactive)"}, {"smiles": "CCOc1ccc(C(=O)CCC(=O)OCC(=O)c2ccc3c(c2)OCCO3)cc1", "activity change, negative = inhibition": "20.4% (inactive)"}, {"smiles": "CCOC(=O)C1=C(CN(CCOC)Cc2ccco2)NC(=O)NC1c1cccc(OC)c1OC", "note": "(centres undefined)", "activity change, negative = inhibition": "-4.9% (inactive)"}]}]}
